Compound activity deposited in PubChem by several laboratories.
Yeast superoxide = lowers age-related superoxide in aged yeast cells; 330,000 tested, 0.18% active; superoxide response (% of plate mean), % at 10 µM; S. cerevisiae aged cells, superoxide DHE fluorescence; stronger effect = lower value;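 active = superoxide response under a set limit, about three screen SD below normal, cut at about 65% in these data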;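 note: yeast aged for seven days with compound at 30 °C before DHE staining; 100% = average MFI of all compound-treated wells on the plate with controls excluded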
NLRP3 yeast inh = NALP3 inhibition in yeast. Yeast reconstituted NLRP3/ASC/caspase-1, beta-gal luminescence, 24 h. inhibition, % at 10 µM. 330,000 tested, 0.39% active;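 active = inhibition of 50% or more; inactive = inhibition below 50%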;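 note: plate controls were induced DMSO wells for no effect and uninduced yeast grown without galactose for full effect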
tim10-1 inh = growth inhibitors of tim10-1 mutant yeast. S. cerevisiae tim10-1 ts strain growth, BacTiter-Glo, 24 h. inhibition, % at 20 µM. 330,000 tested, 2.2% active. AID 463190;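 active = inhibition of at least 40%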;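 note: mutant grown at 25 °C; 0% = DMSO wells with yeast and 100% = wells holding no yeast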
tim23-1 inh = tim23-1 yeast growth inhibition | S. cerevisiae tim23-1 growth, BacTiter-Glo luminescence, 24 h | inhibition, % at 20 µM | 330,000 tested, 1.3% active | AID 463212;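 active = growth inhibition of the mutant yeast at or above 50%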;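 note: temperature-sensitive mutant grown at 25 °C; plate controls were DMSO-treated mutant yeast for no effect and medium wells lacking yeast for full effect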
TIM10 inh = TIM10 yeast growth inhibition; S. cerevisiae TIM10 strain growth, BacTiter-Glo luminescence, 24 h; inhibition, % at 10 µM; 330,000 tested, 1.4% active; AID 463195;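 active = inhibition of 40% or more at the single tested concentration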;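 note: wild-type TIM10 isogenic control strain grown at permissive 25 °C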
tim10-1 conf = tim10-1 yeast growth inhibition, confirmed | AID 463213 | shares compounds with tim10-1 inh | 7,400 tested, 56% active | inhibition, % at 20 µM | S. cerevisiae tim10-1 ts strain growth, BacTiter-Glo, 24 h;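 active = inhibition of yeast growth at or above a set limit in either of two repeat tests at 20 µM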;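 note: tim10-1 mutant grown at permissive 25 °C to find synthetic lethal compounds; 0% = DMSO yeast wells and 100% = medium wells without yeast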
Starred values were filed as active, the others as inactive; nt = not tested or not shown. The list is not random: actives were taken first. Their share in the collection is about 3.8%.

SMILES	Yeast superoxide	NLRP3 yeast inh	tim10-1 inh	tim23-1 inh	TIM10 inh	tim10-1 conf
COc1ccc(C2=CC(c3ccco3)n3ncnc3N2)cc1 (stereo unspecified)	nt	27	24	15	15	nt
COc1ccc(Nc2nc(Nc3ccc(OC)cc3)nc(SC3=NCCS3)n2)cc1	93	20	40	17	39	15
Cc1cc(C)c(S(=O)(=O)c2ccccc2)c(OC(=O)c2c(Cl)cc(Cl)cc2Cl)n1	95	8	41*	-15	36	36*
Cc1ccc(CNC(=O)C2CCCN(c3nc4ccccc4o3)C2)cc1 (stereo unspecified)	99	21	1	-7	-9	nt
CCCCC#Cc1cncc(C(=O)N/N=C/c2cccc(OC)c2)c1	93	19	8	34	26	nt
CCOC(=O)c1sc(NC(=O)C2CC2)nc1C	103	5	47*	48	38	32*
O=c1c2cccc(Cl)c2nc2n1Cc1ccccc1-2	116	24	-11	2	-27	nt
COc1cccc(C=Nc2ccc(C)c(F)c2)c1O	89	9	0	21	2	nt
CCCOc1ccc(N2C(=O)CC(N(CCOC34CC5CC(CC(C5)C3)C4)C(C)=O)C2=O)cc1 (stereo unspecified)	95	7	39	36	40	nt
O=C(NCc1ccc2c(c1)OCO2)c1nc(S(=O)(=O)Cc2ccccc2)ncc1Cl	89	13	55*	43	39	26
Cc1ccc(S(=O)(=O)Nc2ccc(N=Nc3ccc(O)cc3)cc2)cc1	106	42	40*	38	34	47*
CCOC(=O)c1ccc(N2C(=O)C3C(C2=O)C(C(=O)c2ccc(Cl)cc2)N2CCCC32)cc1 (stereo unspecified)	106	18	42*	26	32	29*
O=S(=O)(NCCCSc1ccccc1)c1ccccc1F	134	41	42*	48	5	18
COCCOc1cc(Nc2nnc(C(F)(F)F)s2)c(Cl)cc1Cl	99	-22	46*	29	23	27
COc1cc2ncnc(NCc3ccc(F)cc3)c2cc1OC	90	-3	-3	30	8	nt
N#C/C(=C\c1cn[nH]c1-c1ccc(Cl)cc1)C(=O)NCc1ccccc1	81	7	43*	32	34	46*
O=C(c1cnc2ccccc2n1)N1CCN(c2ccc(C(F)(F)F)cn2)CC1	110	8	27	24	21	nt
CCOC(=O)c1sc2nc(NC(=O)C3CC3)sc2c1C	116	29	34	40	34	nt
COc1ccc(OC)c(NC(=O)C2CC(=O)N(c3ccc(Br)cc3)C2)c1 (stereo unspecified)	115	11	43*	39	23	26
O=C(CSc1nc(-c2ccccc2)cs1)N1CCN(C(=O)c2ccco2)CC1	109	2	44*	19	15	26
CCOC(=O)c1cnc2c(OC)cccc2c1N1CCN(c2ccccn2)CC1	96	-1	48*	37	20	21
COc1ccc(C2CC(=O)c3cnc(Nc4cc(C)cc(C)c4)nc3C2)cc1 (stereo unspecified)	85	13	46*	30	36	27
Cc1ccc(OC(=O)c2ccc([N+](=O)[O-])cc2Cl)cn1	84	4	43*	22	13	23
Cc1ccc(S(=O)(=O)N/N=C\c2cc([N+](=O)[O-])ccc2Cl)cc1	90	10	46*	37	22	32*
CC1CCc2c(sc3ncnc(NCc4cccnc4)c23)C1 (stereo unspecified)	96	9	11	22	13	nt
SMILES	Yeast superoxide	NLRP3 yeast inh	tim10-1 inh	tim23-1 inh	TIM10 inh	tim10-1 conf
COc1ccc(NC(=O)CSc2nncc3ccccc23)cc1	100	30	-20	2	11	nt
Cc1nn(-c2ccccc2)c(Cl)c1C1C(C#N)=C(N)Oc2c1c(C)nn2-c1ccccc1 (stereo unspecified)	108	7	47*	34	-2	19
C#CCOc1ccc(Cl)cc1/C=N/O	98	-15	13	13	-2	nt
CC(C)C[C@H](NC(=O)c1nc[nH]c1C(=O)N1CCN(c2ccccc2)CC1)C(=O)OCc1ccccc1	97	3	20	20	13	nt
O=C(Nc1ccc(OC(F)F)cc1)c1cc[n+]([O-])cc1	99	1	-19	-6	10	nt
O=C(/C=C/c1cccc(Cl)c1)OCc1cn2cc(Cl)ccc2n1	80	6	43*	28	20	29
CC(C)CCNC(=O)NC(=O)CSc1nnc(COc2ccccc2Cl)o1	101	1	49*	-15	25	13
O=C(CO/N=C/c1cccc([N+](=O)[O-])c1)Nc1ccc2ccccc2c1	91	23	45*	16	9	24
S=c1[nH]c2cc(-c3ccccc3)ccc2o1	102	15	43*	48	31	28
OC(CCN1CCC2(CC1)OCCO2)C(F)(F)F (stereo unspecified)	105	-4	1	12	-6	nt
COc1ccc2cc(C(=O)N/N=C/c3cc(OC)c(OC)c(OC)c3)[nH]c2c1	92	3	40*	39	29	26
COc1cccc(CNC(=O)c2ccc(NC(=O)C3=CSCCO3)cc2)c1	94	8	45*	47	3	6
Cc1ccc2cc(C#N)c(N3CCCN(C(=S)NCCCN(C)C)CC3)nc2c1	105	23	4	4	-2	nt
COc1ccc(C2CC(C(F)(F)F)n3nc(C(=O)Nc4c(C)n(C)n(-c5ccccc5)c4=O)c(Cl)c3N2)cc1 (stereo unspecified)	95	18	-3	8	8	nt
Cc1ccc([N+](=O)[O-])c2c1C(N1CC(C)OC(C)C1)C(C)(C)O2 (stereo unspecified)	109	4	19	12	15	nt
CC1CC2=C(NC(=S)NC2c2ccc(F)cc2)/C(=C/c2ccc(F)cc2)C1 (stereo unspecified)	106	8	46*	37	29	28
CCOC(=O)c1ccc(NC(=O)c2nc[nH]c2C(=O)N(C)Cc2ccccc2)cc1	110	11	42*	33	10	28
Cc1[nH]nc(N)c1N=Nc1ccc(Br)cc1	118	19	14	-264	29	nt
O=C(Nc1ccc(Cl)c(Cl)c1)Oc1ccc(NC(=O)c2ccco2)cc1	111	2	44*	29	19	26
Fc1ccccc1/C=C1\CCCC2=C1NC(=S)NC2c1ccccc1F (stereo unspecified)	98	33	41*	39	37	15
CC(=NC1CCCCC1)C1=C(O)c2ccccc2C1=O	114	24	41*	34	22	6
COCCn1c(=S)[nH]c2cc(C(=O)N3CC(C)CC(C)C3)ccc2c1=O (stereo unspecified)	99	4	41*	-8	-33	-62
